Assay outcomes: PubChem, several laboratories
BioA inh = M. tuberculosis BioA enzyme inhibitors, primary screen, biochemical, plate reader, single point, HTS; 7,8-diaminopelargonic acid synthase BioA (Mycobacterium tuberculosis); purified M. tuberculosis BioA enzyme; inhibition, % at 9.99 µM; 360,000 compounds, 0.096% hits; AID 602481, 2012; in the data active means inhibition above about 40%
Vc quorum ag = inducers of Vibrio cholerae quorum light production without autoinducers, primary screen, BH1578 luxS cqsA deficient, single point | V. cholerae BH1578 lux reporter, luminescence, 6 h | activation, % at 18.7 µM | 350,000 compounds, 0.16% hits | AID 588436, 2011; in the data active means activation mostly above about 9.7%, no sharp cut-off
FBA Mtb inh = Mtb FBA enzyme inhibitors, primary screen, biochemical, fluorescence, strain H37Rv; Fructose-bisphosphate aldolase (Mycobacterium tuberculosis (strain ATCC 25618 / H37Rv)), …; purified M. tuberculosis FBA, fluorescence read-out; inhibition, % at 1 µM; 360,000 compounds, 2.3% hits; in the data active means inhibition above about 27%;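 further: 0% = vehicle and 100% = reference inhibitor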
Target sequence (P9WQA3 whole entry, looked up): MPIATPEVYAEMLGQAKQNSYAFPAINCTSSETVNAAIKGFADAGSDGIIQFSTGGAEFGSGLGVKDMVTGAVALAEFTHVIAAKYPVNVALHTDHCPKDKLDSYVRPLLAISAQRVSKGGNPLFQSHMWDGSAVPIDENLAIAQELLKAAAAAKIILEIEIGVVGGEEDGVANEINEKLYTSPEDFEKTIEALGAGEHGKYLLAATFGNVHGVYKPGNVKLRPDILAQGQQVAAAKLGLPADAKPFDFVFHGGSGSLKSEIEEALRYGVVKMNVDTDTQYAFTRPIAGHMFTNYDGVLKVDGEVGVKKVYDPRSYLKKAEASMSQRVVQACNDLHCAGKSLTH
GDH-TPI inh = GDH-TPI coupling enzyme inhibitors, primary screen, artefact control for M. tuberculosis FBA inhibitor project, biochemical, absorbance, full deck; GDH-TPI coupled enzyme counterscreen, NADH absorbance; AID 588335, 2011; inhibition, % at 4.8 µM; 360,000 compounds, 1.2% hits; in the data active means inhibition above about 30%;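 further: 0% = DMSO wells and 100% = wells lacking the enzyme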
An asterisk follows results filed as active; i = inactive; / = no result shown; + = active, no number. Sampled rows, rich in hits. Any-hit rate of the full collection: about 3%.

SMILES	BioA inh	Vc quorum ag	FBA Mtb inh	GDH-TPI inh
CCn1cc(/C=C(\NC(=O)c2ccccc2F)C(=O)N2CCOCC2)c2ccccc21	1.7	i	-1.7	30.8*
CCOc1ccccc1Oc1c(C)oc2c(CN3CCN(C)CC3)c(O)ccc2c1=O	-1.0	i	138.5*	42.1*
COc1ccccc1C(=O)N1C[C@H]2[C@@H](c3ccccc31)[C@@H](CO)N2C(=O)Cc1cccnc1	-4.1	/	/	/
CC(C)N(Cc1nc(-c2ccc(Cl)cc2)no1)C(=O)C12CC3CC(CC(C3)C1)C2	1.1	3.6	2.8	2.2
Cc1ccc(-c2nc3c(=O)n(-c4ccccc4)c4c(c(=O)n(C)c(=O)n4C)c3o2)cc1	1.0	i	2.5	0.0
CS(=O)(=O)N(CC(=O)NC1CCCC1)C1CCCCC1	/	i	-4.7	-1.9
O=C1N=C(N2CCc3ccccc3C2)S/C1=C\c1cccc(O)c1	-0.1	-0.6	-2.4	31.9*
O=C1OC(c2ccccc2)=N/C1=C\N1CCCCC1	0.5	-1.8	-3.0	41.4*
O=c1c2ccccc2oc2cc(NCCCN3CCOCC3)ccc12	1.8	i	+	22.4
CCCc1cc(=O)oc2c(C)c(OC(C)C(=O)NCCN3CCOCC3)ccc12 (configuration not stated)	0.3	-0.3	17.3	3.7
C[C@@H](NC(=O)C[C@H]1CC[C@H](NC(=O)c2cccnc2)[C@@H](CO)O1)c1ccccc1	0.0	/	/	/
COc1ccc(Nc2cc3n(c(=O)n2)CCc2cc(OC)c(OC)cc2-3)c(C)c1	2.4	i	2.4	32.8*
Cn1c(/C(C#N)=C/c2ccc(-c3ccc(S(N)(=O)=O)cc3)o2)nc2ccccc21	2.0	-0.4	-5.0	40.0*
COc1cccc(/C=C2\SC(N3CCCC(C)C3)=NC2=O)c1OC (configuration not stated)	0.8	i	-0.4	33.1*
C[C@H](NC(=O)C[C@H]1CC[C@H](NC(=O)CN2CCOCC2)[C@@H](CO)O1)c1ccccc1	0.5	/	/	/
O=c1c2ccccc2nc(N/N=C/c2ccc(O)cc2)n1O	-2.9	3.3	4.6	31.8*
CN(C)CCCN(C(=O)/C=C/c1cccs1)c1nc2c(F)cccc2s1	/	-0.3	-3.7	36.7*
COc1cc(F)cc(-c2ccc3c(c2)c(C#Cc2ccsc2)c(-c2cc(OC)cc(OC)c2)n3C)c1	-3.4	-0.4	13.9	31.4*
Oc1ccc(/C=N/NC(=S)N/N=C/c2ccc(O)cc2)cc1	0.5	-0.1	3.5	75.3*
CNc1ncc(C(=O)c2ccc(Cl)c(Cl)c2)s1	0.0	-0.4	-0.9	34.1*
CCOC(=O)NN1C(=O)c2ccccc2NC1c1cccnc1 (configuration not stated)	0.5	-0.3	21.1	-2.8
O=C(N/N=C\C=C\c1ccco1)c1cncc(Br)c1	-1.1	i	-1.5	33.7*
CCC(=O)N1[C@H](C(=O)NC2CCC2)[C@@H](CO)[C@@H]2Cn3c(ccc(C4=CCCCC4)c3=O)[C@@H]21	0.5	/	/	/
c1ccc2c(c1)NC1(CCCCC1)n1c-2nc2ccccc21	2.4	-1.0	152.9*	12.5
COc1ccc(C2CC(c3ccccc3)=NN2c2ccc(/C=N/NC(=O)c3ccncc3)cc2)cc1 (configuration not stated)	-1.5	6.7	-2.3	2.2
SMILES	BioA inh	Vc quorum ag	FBA Mtb inh	GDH-TPI inh
CCn1ccnc1CN1CCCC(C(=O)c2ccc3cc(OC)ccc3c2)C1 (configuration not stated)	2.5	-0.2	23.9	-0.6
COc1cccc(C#Cc2cnc3c(c2)C(=O)N([C@@H](C)CO)C[C@H](C)[C@H](CN(C)C(=O)C2CCOCC2)O3)c1	1.2	/	/	/
CCOC(=O)c1nc(Nc2ccccc2)c2ccccc2n1	-0.5	i	-1.3	22.2
CCCC(=O)Nc1ccc2c(c1)OC[C@@H](C)N(Cc1cncnc1)C[C@@H](C)[C@@H](OC)CN(C)C2=O	-1.6	/	/	/
N#Cc1nc(-c2ccc(OCc3ccccc3)cc2)oc1N1CCC(C(N)=O)CC1	/	i	24.0	10.4
CCOC(=O)c1[nH]c2ccc(Br)cc2c1NC(=O)CCN1CCC(C)CC1	-0.7	i	-5.1	4.4
Cc1ccc(OCCn2cnc3cc([N+](=O)[O-])ccc3c2=O)cc1	-1.4	i	2.6	0.0
CC(C)N1CC=C2C(C#N)=C(N)C(C#N)(C#N)C(c3ccccc3)C2C1 (configuration not stated)	-13.9	i	+	1.2
CO[C@H](C(=O)N(C)C[C@@H]1OCc2ccccc2-c2ccccc2C(=O)N([C@H](C)CO)C[C@H]1C)c1ccccc1	1.4	/	/	/
Cc1cn(C(=O)c2ccccc2)c(=S)n1-c1ccc(Cl)cc1	0.0	i	0.0	33.6*
CC(C)C#Cc1ccc2c(c1)O[C@H](CN(C)Cc1ccncc1)[C@@H](C)CN([C@@H](C)CO)S2(=O)=O	1.2	/	/	/
O=C1OCC(c2ccccc2)=C1c1ccc(S(=O)(=O)N2CCOCC2)s1	1.8	16.7*	-5.4	0.3
O=C(C[C@@H]1CC[C@H](NC(=O)c2ccc3c(c2)OCO3)[C@H](CO)O1)NCc1ccc(Cl)cc1	1.9	/	/	/
C[C@@H]1CN([C@@H](C)CO)C(=O)Cc2cc(NS(=O)(=O)c3cccs3)ccc2O[C@H]1CN(C)C(=O)Nc1ccc2c(c1)OCO2	0.2	/	/	/
COc1cc(/C=N/NC(=O)c2cc(-c3cccs3)nc3ccccc23)ccc1O	-10.0	-0.3	7.5	55.6*
C[C@H](CO)N1C[C@H](C)[C@@H](CN(C)C)Oc2c(NS(C)(=O)=O)cccc2C1=O	-2.0	/	/	/
CC1=CN2C(=N)/C(=C/c3ccco3)C(=O)N=C2S1	/	-0.2	-3.6	33.2*
O=[N+]([O-])c1ccc(NCc2ccc(Cl)cc2)nc1	3.3	-1.6	-3.0	33.8*
O=C(NCCCN1CCOCC1)c1cc(-c2ccc3c(c2)OCO3)nc2ccccc12	-1.5	/	0.9	25.5
O=S(=O)(c1ccccc1)N1CCCCN2[C@H](C1)[C@H](c1ccc(-c3cncnc3)cc1)[C@@H]2CO	3.4	/	/	/
Cc1cccn2c(=O)c3cc(C(=O)NC4CCCCC4C)n(C)c3nc12 (configuration not stated)	-0.9	-0.3	13.3	0.4
Cc1cccc(CN2C(=O)N/C(=C/c3cc(C)n(-c4cc(C)ccn4)c3C)C2=O)c1	-1.6	-0.5	1.2	31.4*
CCN(CC)c1ccc(/C=N/NC(=O)C(O)c2ccccc2)cc1 (configuration not stated)	-0.5	2.1	17.4	15.1
O=C(N/N=C/C=C/c1ccco1)c1cccnc1	0.6	-0.3	-3.7	37.5*
CCS(=O)(=O)NCCc1cc2cc(C)c(C)cc2[nH]c1=O	-8.0	-2.2	4.0	31.1*
CCOC(=O)N1CCN(C(=O)c2ccc3nc4ccc(Cl)cc4c(=O)n3c2)CC1	1.3	-2.9	12.1	7.4
Cc1ccc(/C(O)=C2/C(=O)C(=O)N(Cc3cccnc3)C2c2ccccn2)cc1 (configuration not stated)	-2.2	-0.6	3.2	38.5*
